# Assay results from PubChem BioAssay (EPA / NIEHS).
# Records with an inconclusive call do not appear. Calls of active or inactive are those of the source. How the source made its calls, unless noted: active means hit-call score of the fitted dose curve at least 0.9, where 1 is the maximum; inactive means score below 0.9.
# Legend:
# [1] = target: Estrogen receptor (Homo sapiens) (UniProt P03372); experiment: CCTE_Deisenroth_AIME_384WELL_LUC_Active: CCTE's 384-well Estrogen Receptor Transactivation Assay with AIME metabolic competence (ERTA luciferase; metabolism positive), Deisenroth Lab (AID 2284030; active means hit-call score of the fitted dose curve at least 0.9, where 1 is the maximum)
# Summary of the method: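 Chemicals (10-point, 0.002-200 uM) were first incubated 2 hours with alginate-immobilized induced male Sprague Dawley rat liver S9. The conditioned medium was then applied to VM7Luc4E2 cells for 24 hours, with ER luciferase induction read by luminescence relative to 17beta-estradiol.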
# [2] = CCTE_Deisenroth_AIME_384WELL_CTox_Active: Cytotoxicity Assessment (CTOX) in CCTE's 384-well Estrogen Receptor Transactivation Assay with AIME metabolic competence (metabolism positive), Deisenroth Lab (AID 2284037; active means hit-call score of the fitted dose curve at least 0.9, where 1 is the maximum;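 further: activity means signal loss indicating cell death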)
# Summary of the method: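 VM7Luc4E2 breast cells received medium pre-incubated 2 h with chemical over alginate microspheres holding induced male Sprague Dawley rat liver S9; viability read 24 h later by protease-substrate fluorescence. Loss of signal, bidirectional fit, 0.002–200 uM.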
# [3] = target: Estrogen receptor (Homo sapiens) (UniProt P03372); experiment: CCTE_Deisenroth_AIME_384WELL_LUC_Inactive: CCTE's 384-well Estrogen Receptor Transactivation Assay without AIME metabolic competence (ERTA luciferase; metabolism negative), Deisenroth Lab (AID 2284038; active means hit-call score of the fitted dose curve at least 0.9, where 1 is the maximum;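 further: hits raise estrogen receptor luciferase signal so potencies reflect agonists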)
# Summary of the method: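 Chemicals (10-point series, 0.002 - 200 uM) were incubated 2 hours with alginate-water microsphere lids lacking S9, then the conditioned medium was transferred to VM7Luc4E2 breast cells for 24 hour. Luciferase induction was read by bioluminescence, fitted upward relative to 17beta-estradiol.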
# [4] = CCTE_Deisenroth_AIME_96WELL_CTox_Active: Cytotoxicity Assessment (CTOX) in CCTE's 96-well Estrogen Receptor Transactivation Assay with AIME metabolic competence (metabolism positive), Deisenroth Lab (AID 2284028; active means hit-call score of the fitted dose curve at least 0.9, where 1 is the maximum)
# Summary of the method: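 Chemicals (0.002–200 uM) were first incubated 2 h with alginate-immobilized phenobarbital/beta-naphthoflavone-induced male rat liver S9; conditioned medium then went onto VM7Luc4E2 cells for 24 h, with viability read by protease-substrate fluorescence, fitted bidirectionally.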
# [5] = CCTE_Deisenroth_AIME_96WELL_CTox_Inactive: Cytotoxicity Assessment (CTOX) in CCTE's 96-well Estrogen Receptor Transactivation Assay without AIME metabolic competence (metabolism negative), Deisenroth Lab (AID 2284029; active means hit-call score of the fitted dose curve at least 0.9, where 1 is the maximum)
# Summary of the method: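 Chemicals (10-point series, 0.002-200 uM) were incubated 2 h with alginate-water microspheres lacking S9. The conditioned medium was then transferred onto VM7Luc4E2 cells for 24 h. Viability was measured by protease-substrate cleavage to a fluorescent probe, with loss of signal fitted bidirectionally; n≥4 experimental replicates.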
# [6] = CCTE_Shafer_MEA_dev_firing_rate_mean: CCTE's Neural Network Formation Assay for Mean Firing Rate, Shafer Lab (AID 2284031)
# Summary of the method: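 Primary rat cortical neurons on 48-well, 16-electrode MEAs (PEI-coated, laminin at plating), exposed from day 0 with compound renewed at DIV 5 and 9. Spikes recorded DIV 5, 7, 9, 12; well-mean firing rate collapsed to trapezoidal AUC, loss-of-signal vs DMSO.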
# [7] = CCTE_Shafer_MEA_dev_per_burst_spike_percent: CCTE's Neural Network Formation Assay for Percent of Spikes in a Burst, Shafer Lab (AID 2284032)
# Summary of the method: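 Rat primary cortical neurons on 16-electrode MEA wells, dosed from plating day 0 for 12 days with renewal on DIV 5 and 9; spikes-in-bursts percentage averaged over bursting electrodes, collapsed as AUC across days 5, 7, 9, 12; loss direction versus DMSO.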
# [8] = CCTE_Shafer_MEA_acute_per_burst_spike_number_mean: CCTE's Neural Acute Assay for Average Number of Spikes Per Burst, Shafer Lab (AID 2284015);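 further: hits are decreases in mean spikes per burst versus baseline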
# Summary of the method: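 Read-out: percent change in mean spikes per burst, each well's post-exposure 40-min recording versus its own 40-min baseline. Rat cortical cultures, DIV 13 or 15, compounds 0.03-40 uM; DMSO is negative control, loss-of-signal fitting.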
# [9] = CCTE_Shafer_MEA_acute_interburst_interval_mean: CCTE's Neural Acute Assay for Mean Interburst Interval, Shafer Lab (AID 2284016);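 further: percent change of mean interburst interval versus each well's own pre-dose baseline; curves fitted for decrease in interburst interval relative to DMSO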
# Summary of the method: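 Rat cortical cultures, DIV 13/15; 20 min equilibration, 40 min baseline, compound 0.03-40 uM, 40 min re-recording, 37 C. Spikes detected at 8x rms noise (300-5000 Hz band-pass). Endpoint: % change in interburst interval, fitted in loss direction vs DMSO.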
# [10] = CCTE_Shafer_MEA_acute_burst_percentage_mean: CCTE's Neural Acute Assay for Percentage of Spikes in a Burst, Shafer Lab (AID 2284017)
# Summary of the method: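 Rat cortical cultures, DIV 13/15, 37 C. Spikes detected at 8x rms noise (300-5000 Hz band-pass). Burst spikes/total spikes averaged across electrodes per well; % change post- vs pre-treatment (40 min each), loss-of-signal fit vs DMSO.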
# [11] = CCTE_Shafer_MEA_acute_burst_percentage_std: CCTE's Neural Acute Assay for Standard Deviation of Burst Percentage, Shafer Lab (AID 2284018);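 further: fitted in the negative direction so actives lower burst percentage SD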
# Summary of the method: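 Primary rat cortical neurons on 16-electrode MEA wells were recorded 40 min at baseline (DIV 13 or 15), then 40 min after compound (0.03-40 uM), at 37 C. Well value is SD across electrodes of spikes-in-bursts/total spikes; endpoint is percent change, DMSO-referenced.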
# [12] = CCTE_Shafer_MEA_acute_per_network_burst_spike_number_mean: CCTE's Neural Acute Assay for Average Number of Spikes in a Network Burst, Shafer Lab (AID 2284019)
# Summary of the method: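 Primary rat cortical neurons on 16-electrode MEA wells, DIV 13 or 15, 37 C; 40-min baseline then 40-min recording with compound (0.03-40 uM). Spikes per network burst (total spikes/number of bursts) expressed as percent change from baseline, DMSO reference.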
# [13] = CCTE_Shafer_MEA_acute_per_network_burst_spike_number_std: CCTE's Neural Acute Assay for Standard Deviation of Number of Spikes in a Network Burst, Shafer Lab (AID 2284020);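 further: fitted for decrease in spike-number SD versus DMSO so actives lower it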
# Summary of the method: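 Primary rat cortical neurons on 48-well MEAs (16 electrodes/well) recorded at DIV 13 or 15: 40-min baseline, then 40 min with compound (0.03-40 uM), 37 C. Value is percent change in SD of spikes per network burst, relative to DMSO.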
# [14] = CCTE_Shafer_MEA_acute_per_network_burst_electrodes_number_mean: CCTE's Neural Acute Assay for Mean Number of Electrodes in a Network Burst, Shafer Lab (AID 2284021);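 further: curves fitted for decreases only so hits reduce electrodes per burst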
# Summary of the method: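 Rat primary cortical neurons on 48-well MEAs, DIV 13 or 15, were treated at 0.03-40 uM. Spikes were detected at 8x rms noise and recorded at 37 C. The mean electrodes per network burst in a 40 min exposure recording was expressed as percent change from a 40 min baseline.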
# [15] = CCTE_Shafer_MEA_acute_network_burst_percentage: CCTE's Neural Acute Assay for Percentage of Network Bursts, Shafer Lab (AID 2284022);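 further: curves fitted for loss so actives lower network burst percentage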
# Summary of the method: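 Rat primary cortical neuron networks on 48-well MEA plates, DIV 13 or 15, treated acutely with compound (0.03-40 uM, at least three wells). Percent of spikes within network bursts compared between 40-min recordings before and during exposure at 37 C, expressed as percent change.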
# [16] = CCTE_Shafer_MEA_acute_cross_correlation_area: CCTE's Neural Acute Assay for Area of Cross Correlation, Shafer Lab (AID 2284024);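 further: curves fitted for loss of cross-correlation area so actives lower synchrony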
# Summary of the method: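 Rat primary cortical neurons on 48-well MEA, DIV 13 or 15; compounds 0.03-40 uM. Baseline and post-exposure 40 min recordings at 37 C; percent change in area under pooled inter-electrode cross-correlation near zero lag, relative to DMSO.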
# [17] = CCTE_Shafer_MEA_acute_cross_correlation_HWHM: CCTE's Neural Acute Assay for Cross Correlation at Half Width at Half Maximum, Shafer Lab (AID 2284026);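 further: percent change per well from pre-dose baseline in spike cross-correlogram half width; hits are a decrease in cross-correlogram half width relative to DMSO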;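 on outcome: spontaneous network firing of rat primary cortical neurons on multiwell microelectrode arrays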
# Summary of the method: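 Rat primary cortical neurons on 48-well MEA plates; 40-min baseline and 40-min post-exposure recordings at 37 C on DIV 13 or 15, compounds 0.03-40 uM. Spikes detected at 8x rms noise; percent change in cross-correlogram HWHM per well vs baseline.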
# [18] = CCTE_Shafer_MEA_acute_synchrony_index: CCTE's Neural Acute Assay for Synchrony, Shafer Lab (AID 2284027);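 further: network synchrony index of spontaneous spiking in primary rat cortical neurons on MEAs; fitted for loss of signal so actives lower synchrony relative to DMSO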
# Summary of the method: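 Primary rat cortical neurons on 16-electrode MEA wells were recorded 40 min at baseline (DIV 13 or 15) and 40 min after compound (0.03-40 uM) at 37 C. Synchrony index (0-1) expressed as percent change from baseline, versus DMSO.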
# [19] = target: Estrogen receptor (Homo sapiens) (UniProt P03372); experiment: CCTE_Deisenroth_AIME_96WELL_LUC_Active: CCTE's 96-well Estrogen Receptor Transactivation Assay with AIME metabolic competence (ERTA luciferase; metabolism positive), Deisenroth Lab (AID 2284023; active means hit-call score of the fitted dose curve at least 0.9, where 1 is the maximum)
# Summary of the method: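 Chemicals pre-incubated 2 h with alginate-immobilized phenobarbital/beta-naphthoflavone-induced male Sprague Dawley rat liver S9, then medium transferred to VM7Luc4E2 cells for 24 h luciferase read-out. 10-point series 0.002 - 200 uM; fitted relative to 17beta-estradiol.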
# [20] = target: Estrogen receptor (Homo sapiens) (UniProt P03372); experiment: CCTE_Deisenroth_AIME_96WELL_LUC_Inactive: CCTE's 96-well Estrogen Receptor Transactivation Assay without AIME metabolic competence (ERTA luciferase; metabolism negative), Deisenroth Lab (AID 2284025; active means hit-call score of the fitted dose curve at least 0.9, where 1 is the maximum)
# Summary of the method: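 VM7Luc4E2 breast cells, luciferase read 24 h after dosing with medium pre-incubated 2 h on alginate-water lids (metabolism negative). 10-point series 0.002–200 uM, single technical replicate, n≥4; fit relative to 17beta-estradiol.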
# Chain of Estrogen receptor (Homo sapiens) (P03372 whole entry, looked up): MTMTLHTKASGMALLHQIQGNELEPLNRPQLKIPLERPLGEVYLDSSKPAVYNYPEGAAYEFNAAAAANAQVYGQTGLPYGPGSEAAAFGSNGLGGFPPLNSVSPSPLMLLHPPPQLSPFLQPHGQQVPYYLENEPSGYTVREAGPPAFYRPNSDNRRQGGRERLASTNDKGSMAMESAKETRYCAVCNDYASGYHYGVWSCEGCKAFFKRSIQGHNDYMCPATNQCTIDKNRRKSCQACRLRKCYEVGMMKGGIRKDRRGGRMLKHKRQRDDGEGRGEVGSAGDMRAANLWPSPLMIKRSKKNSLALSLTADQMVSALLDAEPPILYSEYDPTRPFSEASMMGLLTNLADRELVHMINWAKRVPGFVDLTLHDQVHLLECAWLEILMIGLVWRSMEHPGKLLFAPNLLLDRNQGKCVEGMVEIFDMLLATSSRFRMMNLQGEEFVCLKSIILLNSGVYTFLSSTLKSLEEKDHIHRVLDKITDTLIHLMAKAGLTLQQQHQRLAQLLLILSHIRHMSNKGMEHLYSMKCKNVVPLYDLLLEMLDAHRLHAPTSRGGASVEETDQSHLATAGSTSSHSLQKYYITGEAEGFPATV
smiles,measurement,setting,value
O=C(OCc1ccccc1)c1ccccc1O,outcome,[1],inactive
same,outcome,[2],inactive
same,AC50,[3],46.4 µM (active)
C[C@]12CC[C@@H]3c4ccc(O)cc4CC[C@H]3[C@@H]1CC[C@@H]2O,outcome,[4],inactive
same,outcome,[5],inactive
same,outcome,[6],inactive
same,outcome,[7],inactive
c1ccc2scnc2c1,outcome,[1],inactive
same,outcome,[6],inactive
same,outcome,[7],inactive
same,outcome,[3],inactive
CC(C)(CO)CO,outcome,[8],inactive
same,outcome,[9],inactive
same,outcome,[10],inactive
same,outcome,[11],inactive
same,outcome,[12],inactive
same,outcome,[13],inactive
same,outcome,[14],inactive
same,outcome,[15],inactive
same,outcome,[16],inactive
same,outcome,[17],inactive
same,outcome,[18],inactive
CCn1cc(C(=O)O)c(=O)c2ccc(C)nc21,outcome,[8],inactive
same,outcome,[9],inactive
same,outcome,[10],inactive
same,outcome,[11],inactive
same,outcome,[12],inactive
same,outcome,[13],inactive
same,outcome,[14],inactive
same,outcome,[15],inactive
same,AC50,[16],3 nM (active)
same,outcome,[17],inactive
same,outcome,[18],inactive
CC(=O)c1ccc(C)cc1,outcome,[8],inactive
same,outcome,[9],inactive
same,outcome,[10],inactive
same,outcome,[11],inactive
same,outcome,[12],inactive
same,outcome,[13],inactive
same,outcome,[14],inactive
same,outcome,[15],inactive
same,outcome,[16],inactive
same,outcome,[17],inactive
same,outcome,[18],inactive
c1ccc(OCCOc2ccccc2)cc1,outcome,[8],inactive
same,outcome,[9],inactive
same,outcome,[10],inactive
same,outcome,[11],inactive
same,outcome,[12],inactive
same,outcome,[13],inactive
same,outcome,[14],inactive
same,outcome,[15],inactive
same,outcome,[16],inactive
same,outcome,[17],inactive
same,outcome,[18],inactive
c1ccc(Cc2ccccc2)cc1,AC50,[19],74.4 µM (active)
same,outcome,[20],inactive
N[C@@H](CCC(=O)O)C(=O)O,outcome,[8],inactive
same,outcome,[9],inactive
same,outcome,[10],inactive
same,outcome,[11],inactive
same,outcome,[12],inactive
same,outcome,[13],inactive
same,outcome,[14],inactive
same,outcome,[15],inactive
same,outcome,[16],inactive
same,outcome,[17],inactive
same,outcome,[18],inactive
same,outcome,[6],inactive
same,outcome,[7],inactive
CCCO[Si](OCCC)(OCCC)OCCC,outcome,[8],inactive
same,AC50,[9],15 µM (active)
same,outcome,[10],inactive
same,outcome,[11],inactive
same,outcome,[12],inactive
same,outcome,[13],inactive
same,outcome,[14],inactive
same,AC50,[15],2.98 µM (active)
same,outcome,[16],inactive
same,AC50,[17],21.2 nM (active)
same,outcome,[18],inactive
CC(C)N(c1ccccc1)C(C)C,outcome,[1],inactive
same,outcome,[2],inactive
same,outcome,[3],inactive
CC(C)C(=O)c1ccccc1,outcome,[1],inactive
same,outcome,[2],inactive
same,outcome,[3],inactive
